Most compounds without a hit are left out; they make up all but 9.3% or so of the library.
ELG1 DNA repair: blocks ELG1-dependent DNA repair in HEK293T cells | HEK293T ELG1-luciferase reporter, luminescence, 16 h; DNA damage induced by 5-fluorouridine | Potency, µM (doses to about 46.1 µM), for inactives: at the top dose activity change, negative = inhibition, most hits filed as inhibitors | 330,000 tested, 2.3% active; note: % is set by controls: 0 for no effect and ±100 for the full control effect; nearly all actives have a fitted effect of over 55% in size
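DMSO vehicle served as the neutral condition. Each well held 2,000 cells given 5-fluorouridine plus compound; after 16 hr at 37 °C/5% CO2, ONE-Glo was added and luciferase measured 30 min later.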
Rab9 prom act: activators of Rab9 promoter; Potency, µM (top dose mostly 9.22 µM), without a hit: at the highest dose activation, negative = inhibition, usual class: activators; AID 485297; 320,000 tested, 2.8% active; Huh7 Rab9 promoter-luciferase reporter, luminescence, 24 h; note: % of control where 0% means no effect; nearly all actives have a fitted effect of over 60% in size
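Stable Rab9-luc Huh7, 1500 cells/well, 2 h settle; cmpd in DMSO, 24 h, 37 °C/5% CO2; luciferase reagent 10 min RT; luminescence.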
ELG1 genotoxic: inducers of genotoxicity in HEK293T ELG1-luciferase cells; HEK293T ELG1-luciferase reporter, luminescence, 16 h; Potency, µM (top dose mostly 46 µM), without a hit: top-dose activity change, positive = activation, hits mostly activators; 330,000 tested, 1.3% active; AID 504466; note: % of control where 0% means no effect; nearly all actives have a fitted effect of over 60% in size
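HEK293T cells expressing luciferase-tagged ELG1 were exposed to compound or DMSO vehicle for 16 hr at 37 °C and 5% CO2. Luciferase activity was then measured with ONE-Glo after 30 min at room temperature.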
NPC1 promoter act: NPC1 promoter activation; Huh7 NPC1 promoter luciferase reporter, 24 h; Potency, µM (doses to about 9.22 µM), without a hit: at the top dose activation, actives largely listed as activators; 320,000 tested, 2.4% active; note: % of control where 0% means no effect; nearly all actives have a fitted effect of over 60% in size
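Luminescence from an NPC1 promoter-driven luciferase reporter in stably transfected Huh7 cells was measured after 24 h compound treatment at 37 °C, followed by 10 min ambient incubation with luciferase detection reagent.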
FLuc modulator: inhibits or activates purified firefly luciferase, miR-21 counter-screen. P08659. purified FLuc, Km substrates, luminescence inhibition. Potency, µM (series often up to 57.5 µM), inactives show at the highest dose activity change, negative = inhibition, hits mostly inhibitors. 360,000 tested, 6.9% active;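 note: plate controls were vehicle for no effect and reference inhibitor for full effect; nearly all actives have a fitted effect of over 55% in size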
Target sequence (P08659 whole entry, looked up): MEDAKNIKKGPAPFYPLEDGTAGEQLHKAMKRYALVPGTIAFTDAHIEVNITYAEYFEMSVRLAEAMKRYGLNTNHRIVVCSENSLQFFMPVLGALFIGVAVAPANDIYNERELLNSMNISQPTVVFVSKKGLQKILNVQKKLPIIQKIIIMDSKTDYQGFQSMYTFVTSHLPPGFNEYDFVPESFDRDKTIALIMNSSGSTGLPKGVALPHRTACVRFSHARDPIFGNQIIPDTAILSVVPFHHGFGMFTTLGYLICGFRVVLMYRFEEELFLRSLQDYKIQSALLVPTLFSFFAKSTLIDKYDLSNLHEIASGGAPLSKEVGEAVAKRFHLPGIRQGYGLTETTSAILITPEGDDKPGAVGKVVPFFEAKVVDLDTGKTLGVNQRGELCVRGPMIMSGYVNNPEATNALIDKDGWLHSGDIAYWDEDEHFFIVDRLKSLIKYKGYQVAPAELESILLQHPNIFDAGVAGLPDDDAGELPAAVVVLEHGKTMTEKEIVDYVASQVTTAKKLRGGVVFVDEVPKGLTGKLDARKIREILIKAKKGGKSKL
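Biochemical qHTS of compounds, final roughly 60 µM downward over six points, against 10 nM purified firefly luciferase using Km concentrations of substrates (10 uM D-luciferin, 10 uM ATP) in Tris acetate pH 7.5 buffer; luminescence output.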
SMN2 splice enh: SMN2 splice variant enhancement; AID 1458; HEK293 SMN2-luciferase splicing reporter, luminescence, 30-36 h; Potency, µM (doses to about 46.1 µM), without a hit: at the highest dose activity change, positive = activation, hits mostly activators; 210,000 tested, 2.8% active; note: % of control where 0% means no effect; nearly all actives have a fitted effect of over 55% in size
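qHTS luciferase splicing reporter: luminescence rises when SMN2 exon 7 is included in transfected HEK293 cells. Compound exposure lasted 30-36 h at 37C, with 4.5 mM final sodium butyrate as control, followed by a ONE-Glo read.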
Starred values were filed as active, the others as inactive; ? = inconclusive; / = not tested or not shown. Calls come from the whole dose curve; as a rule, active = well fitted curve in the direction sought with a large enough effect; inconclusive = small, poorly fitted or top-dose-only effect, or another doubt; inactive = no such curve, though single readings can be large; an effect the other way counts as inactive or inconclusive. Potency is the fitted concentration of half-maximal effect.

SMILES | ELG1 DNA repair | Rab9 prom act | ELG1 genotoxic | NPC1 promoter act | FLuc modulator | SMN2 splice enh
COc1cccc(/C=N/n2c(-c3ccco3)nc3ccccc3c2=O)c1OC | 5.17µM* | -3.4% | 3.3% | 2.4% | -19.8% | 6.8%
CCOc1ccccc1C(=O)Nc1cccc2cccnc12 | 7.2% | 0.2% | -4.9% | -2.2% | 26.9µM* | /
c1ccc2c(c1)CC(CN1CCNCC1)O2 (configuration not stated) | 0.2% | 10.2% | 0.3% | -2.7% | 5.1% | /
O=C(NCc1cccs1)c1ccc2c(c1)sc1nc(-c3ccccc3)cn12 | / | / | / | / | -6.0% | /
Cc1ccc(SCCN2CCN(CCc3ccccc3)CCC2=O)cc1 | 10.8% | -3.4% | 1.3% | -3.1% | -1.6% | /
CCC(=O)Nc1ccc(NC(=O)c2ccco2)cc1 | ? | 2.82µM* | ? | 2.82µM* | 19µM* | 27.3%
CCOC(=O)N1CCN(Cc2nc3c(c(=O)n(C)c(=O)n3C)n2Cc2cccc(C)c2)CC1 | 18.4µM* | 7.2% | 1.4% | 4.4% | -2.8% | -10.9%
CCOCCCNc1nc2cc(OC)c(OC)cc2c2nc(-c3ccccc3)nn12 | / | / | / | / | 3.4% | 6.2%
O=C(OCc1ccccc1)c1ccccc1 | / | / | / | / | / | -17.5%
CCCC(C(=O)NCCC(C)C)N(Cc1ccccc1)C(=O)c1snc(C(N)=O)c1N (configuration not stated) | ? | -4.2% | -1.9% | 5.1% | -1.4% | /
O=C(Nc1cccc([N+](=O)[O-])c1)c1ccccc1 | -14.3% | 14.2% | 2.1% | 2.7% | ? | /
CCN(Cc1ccccc1)c1nc2c(S(=O)(=O)c3ccccc3)nnn2c2ccc(Cl)cc12 | / | / | / | / | -4.5% | -3.6%
Cc1cc(NC(=O)c2cc(-c3cccc(Cl)c3)on2)no1 | 2.5% | -0.1% | 6.2% | -0.1% | -2.4% | -11.1%
Cc1ccc(N(Cc2cccs2)C(=O)C(C)Oc2ccc(Cl)c(C)c2)cc1 (configuration not stated) | / | / | / | / | -17.7% | /
COc1ccc(/C=C/C(=O)Nc2ccccc2C(=O)N2CCCC2)cc1 | 0.0% | ? | 15.4% | ? | 9.53µM* | 7.5%
COc1ccc(-c2csc(N3CCC(c4ccccc4)C3)n2)cc1 (configuration not stated) | ? | ? | 11.8% | ? | 4.26µM* | -23.5%
O=[N+]([O-])c1cccc(-c2cnc3ccccc3n2)c1 | ? | ? | 26.0% | ? | -5.7% | /
Cc1nc(N)nc(N/N=C/c2ccccc2)n1 | ? | 2.3% | 11.9% | 10.2% | -17.0% | /
C=CCNC(=S)N/N=C(\C)c1ccccn1 | 0.184µM* | -15.7% | ? | -5.9% | -8.5% | -68.7%
COc1ccccc1/C=N/Nc1nccnc1Cl | ? | ? | 18.4µM* | 27.4% | 12µM* | -21.3%
O=C(COc1cccc(C(F)(F)F)c1)NCC(c1cccs1)N1CCOCC1 (configuration not stated) | -2.9% | 1.0% | -5.0% | 0.2% | 4.6% | /
COc1ccc2c(c1)-c1nc(NC(=O)c3cccc(Br)c3)sc1CC2 | / | / | / | / | -13.2% | -26.3%
COc1ccccc1NC(=O)C1=C(C)NC2=C(C(=O)CC(c3ccc(OC)c(OC)c3)C2)C1c1coc2ccccc2c1=O (configuration not stated) | 10.3µM* | -1.9% | -7.7% | -4.5% | -8.3% | -8.9%
COc1ccc(OCCNC(=O)c2ccccc2OCC(=O)Nc2ccc(NC(C)=O)cc2)cc1 | 16.4µM* | 13.3% | -7.9% | 18.6% | ? | -79.1%
N#CC(C#N)=C1C=CC=CN1/C(=C\c1ccccc1)C(=O)c1cccs1 | -14.4% | 1.2% | -2.5% | -2.8% | 19µM* | 8.0%
COc1ccc(C(=O)Oc2ccc(C(=S)N3CCOCC3)cc2)cc1 | -3.0% | -3.9% | 0.2% | -3.1% | 21.3µM* | /
COc1cc(Cl)c(C)cc1NC(=O)COc1ccc(C)nc1[N+](=O)[O-] | ? | 3.98µM* | 10.4% | ? | -20.3% | /
